About 83,000 compounds went through this panel and 20% of them were active in at least one assay; those are over-represented in the sample as a whole.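 Treatment: one concentration, 48 hours, 96-well format. Scoring: percent growth, with anything below 10 considered active.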 Active and inactive are the calls of the source.
Experiments:
Assay in all cases: NCI-60 one-dose screen, 48 h (100 = growth as untreated, 0 = no growth, -100 = all killed)
Details in all cases: 10 µM unless noted
DU-145 prostate = tested on: DU-145 prostate
K-562 leukemia = tested on: K-562 leukemia
MALME-3M melanoma = tested on: MALME-3M melanoma
MDA-MB-231 breast = tested on: MDA-MB-231 breast
RXF 393 renal = tested on: RXF 393 renal
SF-268 CNS = tested on: SF-268 CNS
SF-295 CNS = tested on: SF-295 CNS
SF-539 CNS = tested on: SF-539 CNS
UACC-257 melanoma = tested on: UACC-257 melanoma
M14 melanoma = tested on: M14 melanoma
HCT-15 colon = tested on: HCT-15 colon
HT29 colon = tested on: HT29 colon
SNB-75 CNS = tested on: SNB-75 CNS
SNB-19 CNS = tested on: SNB-19 CNS
U251 CNS = tested on: U251 CNS
PC-3 prostate = tested on: PC-3 prostate
SK-MEL-5 melanoma = tested on: SK-MEL-5 melanoma
UACC-62 melanoma = tested on: UACC-62 melanoma
LOX IMVI melanoma = tested on: LOX IMVI melanoma
SK-MEL-28 melanoma = tested on: SK-MEL-28 melanoma

Measured: growth

O=C(Nc1ccccc1-c1nc2ccccc2c(=O)[nH]1)c1cc2ccccc2[nH]1
inactive: DU-145 prostate 102% | K-562 leukemia 94.1% | MALME-3M melanoma 107% | MDA-MB-231 breast 79.7% | RXF 393 renal 98.4% | SF-268 CNS 91.9% | SF-295 CNS 91.3% | SF-539 CNS 89.5% | UACC-257 melanoma 83.4% | M14 melanoma 91.7% | HCT-15 colon 98.6% | HT29 colon 91.6% | SNB-75 CNS 63% | SNB-19 CNS 93.4% | U251 CNS 92.3% | PC-3 prostate 78.3% | SK-MEL-5 melanoma 81.2% | UACC-62 melanoma 84.9% | LOX IMVI melanoma 88% | SK-MEL-28 melanoma 99.9%

O=C1/C(=C\c2cccnc2)SC(=S)N1CCc1ccc(O)cc1
inactive: DU-145 prostate 16.6% | K-562 leukemia 36% | MALME-3M melanoma 79.6% | MDA-MB-231 breast 47.1% | RXF 393 renal 25.1% | SF-268 CNS 68.5% | SF-295 CNS 94% | SF-539 CNS 23.2% | UACC-257 melanoma 38.9% | M14 melanoma 60.2% | HCT-15 colon 19.2% | HT29 colon 105% | SNB-19 CNS 82.5% | U251 CNS 68.3% | PC-3 prostate 42.2% | SK-MEL-5 melanoma 90.1% | UACC-62 melanoma 59.9% | LOX IMVI melanoma 17.4% | SK-MEL-28 melanoma 71%
active: SNB-75 CNS -4.79%

O=C1c2cccc(NCCN=Cc3cc([N+](=O)[O-])ccc3O)c2C(=O)c2c(NCCN=Cc3cc([N+](=O)[O-])ccc3O)cccc21
inactive: DU-145 prostate 67% | K-562 leukemia 28.6% | MALME-3M melanoma 85.1% | MDA-MB-231 breast 58.9% | RXF 393 renal 74.5% | SF-268 CNS 40% | SF-295 CNS 73% | SF-539 CNS 70.8% | UACC-257 melanoma 104% | M14 melanoma 102% | HCT-15 colon 82% | HT29 colon 37.1% | SNB-75 CNS 65.9% | SNB-19 CNS 50.4% | U251 CNS 44.5% | PC-3 prostate 50% | SK-MEL-5 melanoma 92.1% | UACC-62 melanoma 90.2% | LOX IMVI melanoma 58.6% | SK-MEL-28 melanoma 102%

CCCCOc1nc2ccccc2cc1C1CNC(=O)c2ccccc2N1 (stereo not given)
active: RXF 393 renal -14.3% | SF-295 CNS -5.68% | SF-539 CNS -25.5% | M14 melanoma -23.1% | HT29 colon 0.868% | SNB-75 CNS 3.14%
inactive: DU-145 prostate 10.7% | K-562 leukemia 12.8% | MALME-3M melanoma 45.6% | MDA-MB-231 breast 47.5% | SF-268 CNS 43.6% | UACC-257 melanoma 57.2% | HCT-15 colon 15.3% | SNB-19 CNS 33.4% | U251 CNS 18.6% | PC-3 prostate 24.7% | SK-MEL-5 melanoma 15.6% | UACC-62 melanoma 32.6% | LOX IMVI melanoma 27.1% | SK-MEL-28 melanoma 45.8%

O=C(CCCCCCN1CC(=O)N2[C@@H](c3ccccc3Cl)c3[nH]c4ccccc4c3C[C@H]2C1=O)NO
active: SNB-75 CNS -1.06%
inactive: DU-145 prostate 77.2% | K-562 leukemia 25.7% | MALME-3M melanoma 21.9% | MDA-MB-231 breast 63.1% | RXF 393 renal 61.3% | SF-268 CNS 89.9% | SF-295 CNS 80.3% | SF-539 CNS 60% | UACC-257 melanoma 51.7% | M14 melanoma 49.3% | HCT-15 colon 97.5% | HT29 colon 57.6% | SNB-19 CNS 71.8% | U251 CNS 60.1% | PC-3 prostate 61.8% | SK-MEL-5 melanoma 46.9% | UACC-62 melanoma 34% | LOX IMVI melanoma 14.7% | SK-MEL-28 melanoma 43.8%

CCN(CCNc1ccc(C)c2sc3ccccc3c(=O)c12)CC(C)(C)O
inactive: DU-145 prostate 95.7% | MALME-3M melanoma 89.1% | MDA-MB-231 breast 78% | RXF 393 renal 74.7% | SF-268 CNS 83.3% | SF-539 CNS 78.9% | UACC-257 melanoma 95.9% | M14 melanoma 73.2% | HCT-15 colon 28.8% | HT29 colon 39.2% | SNB-75 CNS 73.7% | SNB-19 CNS 78% | U251 CNS 49.7% | PC-3 prostate 71.4% | SK-MEL-5 melanoma 75.9% | UACC-62 melanoma 53.6% | LOX IMVI melanoma 54.4% | SK-MEL-28 melanoma 79.6%
active: K-562 leukemia -34.5% | SF-295 CNS -17.6%

O=C(c1ccc(Nc2nccc(NCCCCNc3ccnc4cc(Cl)ccc34)n2)cc1)N1CCCCC1
inactive: DU-145 prostate 51.6% | RXF 393 renal 46.9% | SF-268 CNS 34.2% | HCT-15 colon 11.2% | SNB-19 CNS 24.7% | PC-3 prostate 28.7%
active: K-562 leukemia -25.3% | MALME-3M melanoma -78.6% | MDA-MB-231 breast -9.32% | SF-295 CNS 1.19% | SF-539 CNS -73.7% | UACC-257 melanoma -50.8% | M14 melanoma -69% | HT29 colon -11.3% | SNB-75 CNS -23.5% | U251 CNS -31.6% | SK-MEL-5 melanoma -92.3% | UACC-62 melanoma -23% | LOX IMVI melanoma -83.2% | SK-MEL-28 melanoma -52.5%

Cc1cc(/C=C\c2ccc3ccccc3[n+]2C)c(O)c2ncccc12
active: K-562 leukemia 8.28% | MALME-3M melanoma -4.74% | MDA-MB-231 breast 4.71% | RXF 393 renal -20.3% | SF-295 CNS 0.202% | SF-539 CNS -36.9% | M14 melanoma -51.6% | U251 CNS 9.3% | SK-MEL-5 melanoma 6.19% | UACC-62 melanoma -26.5% | LOX IMVI melanoma -27.2%
inactive: DU-145 prostate 26.2% | SF-268 CNS 14.1% | UACC-257 melanoma 16.4% | HCT-15 colon 27.9% | HT29 colon 25.7% | SNB-75 CNS 37.8% | SNB-19 CNS 11.9% | PC-3 prostate 34.1% | SK-MEL-28 melanoma 25.7%

CC1OC(O[C@H]2/C=C/C=C/C=C/C=C/C=C/C=C/C=C/[C@H](C)[C@@H](O)[C@@H](C)[C@H](C)OC(=O)CC(O)CC(O)CCC(O)C(O)CC(O)C[C@]3(O)C[C@H](O)C(C(=O)O)C(C2)O3)C(O)[C@H](N)C1O (stereo not given in full)
inactive: K-562 leukemia 91.8% | MDA-MB-231 breast 58.7% | SF-295 CNS 65% | SF-539 CNS 17.2% | M14 melanoma 16.3% | HCT-15 colon 76.7% | HT29 colon 36.8% | SNB-75 CNS 57.8% | SNB-19 CNS 40.2% | SK-MEL-5 melanoma 35.9%
active: DU-145 prostate -29.9% | MALME-3M melanoma -66% | RXF 393 renal -64.4% | SF-268 CNS -70.4% | UACC-257 melanoma -76% | U251 CNS -57.1% | PC-3 prostate -54.6% | UACC-62 melanoma -13% | LOX IMVI melanoma -12% | SK-MEL-28 melanoma -65.8%

O=C(/C=C/c1c(Cl)nc2sccn12)c1nccs1
inactive: DU-145 prostate 112% | K-562 leukemia 84.3% | MALME-3M melanoma 108% | MDA-MB-231 breast 95.8% | RXF 393 renal 70.7% | SF-268 CNS 84.8% | SF-295 CNS 110% | SF-539 CNS 106% | UACC-257 melanoma 81% | M14 melanoma 93.9% | HCT-15 colon 99.3% | HT29 colon 97.5% | SNB-75 CNS 67.1% | SNB-19 CNS 102% | U251 CNS 91.6% | PC-3 prostate 91.1% | SK-MEL-5 melanoma 95.6% | UACC-62 melanoma 89.7% | LOX IMVI melanoma 89.1% | SK-MEL-28 melanoma 104%

O=C(O)c1ccc2c(c1Cl)C(=O)c1ccccc1C2=O
inactive: DU-145 prostate 107% | K-562 leukemia 73.7% | MALME-3M melanoma 132% | MDA-MB-231 breast 112% | RXF 393 renal 165% | SF-268 CNS 113% | SF-295 CNS 108% | SF-539 CNS 102% | UACC-257 melanoma 109% | M14 melanoma 103% | HCT-15 colon 95.9% | HT29 colon 87.5% | SNB-75 CNS 73.1% | SNB-19 CNS 98.8% | U251 CNS 99.1% | PC-3 prostate 116% | SK-MEL-5 melanoma 102% | UACC-62 melanoma 97.7% | LOX IMVI melanoma 97.2% | SK-MEL-28 melanoma 107%

COc1ccc(Cl)cc1NC(=O)C(Br)C(Br)C(=O)O (stereo not given)
active: K-562 leukemia -27% | SK-MEL-5 melanoma -82.2% | UACC-62 melanoma 7.23% | LOX IMVI melanoma -69.8%
inactive: DU-145 prostate 97.2% | MALME-3M melanoma 46.2% | MDA-MB-231 breast 46.2% | RXF 393 renal 44.4% | SF-268 CNS 19.7% | SF-295 CNS 99.8% | SF-539 CNS 77.7% | UACC-257 melanoma 60.8% | M14 melanoma 75.9% | HCT-15 colon 67.5% | HT29 colon 108% | SNB-75 CNS 103% | SNB-19 CNS 122% | U251 CNS 49.9% | PC-3 prostate 56.3% | SK-MEL-28 melanoma 60.1%

CC/C=C\CCC/C=C1/C(=O)C=C[C@@H]1C/C=C\CCCC(=O)O
inactive: DU-145 prostate 83.9% | MALME-3M melanoma 92% | MDA-MB-231 breast 44.1% | RXF 393 renal 108% | SF-268 CNS 89% | SF-295 CNS 82.9% | SF-539 CNS 103% | UACC-257 melanoma 72.3% | M14 melanoma 54.6% | HCT-15 colon 53.7% | HT29 colon 31.9% | SNB-75 CNS 86.5% | SNB-19 CNS 69.2% | U251 CNS 39.8% | PC-3 prostate 57.6% | SK-MEL-5 melanoma 16.9% | UACC-62 melanoma 15.6% | SK-MEL-28 melanoma 87.1%
active: K-562 leukemia 7.87% | LOX IMVI melanoma 0.644%

CC(=O)O[C@]1(C(C)=O)CCC2C3C[C@H](C)C4=CC(=O)CC[C@]4(C)C3CC[C@@]21C (stereo not given in full)
inactive: DU-145 prostate 117% | K-562 leukemia 96% | MALME-3M melanoma 82.8% | MDA-MB-231 breast 71% | RXF 393 renal 119% | SF-268 CNS 108% | SF-295 CNS 95.7% | SF-539 CNS 94.1% | UACC-257 melanoma 107% | M14 melanoma 89% | HCT-15 colon 92.3% | HT29 colon 87.7% | SNB-75 CNS 96% | SNB-19 CNS 96.4% | U251 CNS 104% | PC-3 prostate 68.4% | SK-MEL-5 melanoma 81.8% | UACC-62 melanoma 79.3% | LOX IMVI melanoma 95.7% | SK-MEL-28 melanoma 108%
